Results filed as inconclusive are left out. Activity calls are given as the source filed them. Unless noted, calls follow the shape of the dose curve; as a rule, active = well fitted curve in the direction sought with a large enough effect; inconclusive = small, poorly fitted or top-dose-only effect, or another doubt; inactive = no such curve, though single readings can be large; an effect the other way counts as inactive or inconclusive.
How the values were obtained:
[1] = target: Lysosomal acid glucosylceramidase (Homo sapiens) (UniProt P04062); test: Glucocerebrosidase-p2 (AID 348; in the data active = potency below about 10 µM; also: potency is read from the fitted curve at half-maximal effect); conditions: purified GBA, blue fluorogenic substrate, 40 min
Procedure, shortened: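 Compounds titrated from 0.6 nM upwards against 0.2 nM enzyme in pH 5.9 citric acid/KH2PO4, taurocholate, tween-20; blue fluorogenic substrate 80 uM, 40 min room temperature, stopped and read Ex 365/Em 440 for AC50.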

[2] = AP1 Signaling Pathway (AID 357; active = well fitted curve in either direction with a large enough effect, not every such curve was filed as active;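 also: ME-180 reporter cells stimulated with EGF at its EC50 level; % is scaled to controls: 0 for no effect and ±100 for the full control effect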); conditions: ME-180 AP-1-bla reporter, EGF-induced, beta-lactamase ratio, 5 h; at 7.69 µM (top of the series) unless noted
Procedure, shortened: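 Cells are seeded overnight, exposed to compound titrations and an EC50 level of EGF for 5 hours at 37 °C, then loaded with CCF4 dye for 2.5 hours. Beta-lactamase activity under the AP-1 element is read as a blue/green ratio.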

[3] = target: Cytochrome P450 1A2 (Homo sapiens) (UniProt P05177); test: p450-cyp1a2 (AID 410; calls by dose curve;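 also: -100% = full effect of reference inhibitor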); conditions: recombinant CYP1A2, luciferin-ME demethylation, luminescence; series mostly up to 11.4 µM
Procedure, shortened: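 Human CYP1A2 (20nM) demethylated Luciferin-ME at its Km (100uM) in 100mM KPO4. After 10 min compound preincubation, NADPH regeneration ran the reaction 60 min at room temperature. Luciferin was read by luminescence, normalized to 57 uM furafylline.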

[4] = Stat Signaling Pathway (AID 446; active = well fitted curve in either direction with a large enough effect, not every such curve was filed as active;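 also: ME-180 cervical cancer cells given 40 pM IL-6 alongside compound; SIE-controlled beta-lactamase reporter measured as 460/530 nm FRET emission ratio; % is scaled to controls: 0 for no effect and ±100 for the full control effect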); conditions: ME-180 SIE beta-lactamase reporter, IL-6 stimulated, 5 h; at 7.69 µM (top of the series) unless noted
Procedure, shortened: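 Screening format detects activators and inhibitors alike: ME-180 SIE-bla cells stimulated at 40 pM IL-6 for 5 hrs with compound, then dual-emission beta-lactamase read at 405 nm excitation.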

[5] = target: Glucocorticoid receptor (Homo sapiens) (UniProt P04150); test: GR-GFP Redistribution (AID 450;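 active = compounds whose dose series gives a full or clear partial fitted curve of increased nuclear translocation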; also: potency is read from the fitted curve at half-maximal effect); conditions: U2OS GR-GFP nuclear translocation, laser cytometry, 2 h
[6] = target: Glucocorticoid receptor (Homo sapiens) (UniProt P04150); test: GR-EFC Redistribution (AID 451; calls by dose curve; also: potency is read from the fitted curve at half-maximal effect); conditions: CHO-K1 GR-EFC translocation, beta-gal luminescence, 2 h
Procedure, shortened: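 CHO-K1 cells expressing nuclear EA and GR-ED fragments of b-gal; compounds titrated up to 46 uM final, 2 h at 37 C. GR nuclear translocation read as complemented b-gal luminescence after 1 h RT detection.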

[7] = target: Mitogen-activated protein kinase 10 (Mus musculus) (UniProt Q61831); test: JNK3 AlphaScreen Assay (AID 530; active = well fitted curve in either direction with a large enough effect, not every such curve was filed as active;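 also: kinase came from lysate of stimulated human HepG2 cells; signal reports phosphorylation of biotinylated GST-cJun 1-79 at Ser73 with 10 µM ATP; % is scaled to controls: 0 for no effect and ±100 for the full control effect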); conditions: JNK3 lysate, c-Jun phosphorylation; series mostly up to 57.1 µM
Procedure, shortened: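 qHTS format: compounds tested as titrations against IL-1beta/TNF-alpha-activated HepG2 lysate JNK3 with biotin-GST-cJun substrate and 10 uM ATP at room temperature. Loss of anti-phospho-cJun AlphaScreen signal indicates inhibition.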

[8] = target: 3',5'-cyclic-AMP phosphodiesterase 4B (Homo sapiens) (UniProt Q07343); test: qHTS Assay for Inhibitors of PDE-IV (AID 607; active = well fitted activation curve with a large enough effect in the main read-out, with a control signal flat, not every such curve was filed as active; also: % of control where 0% means no effect); conditions: HEK293 ACTOne CNG channel cells, membrane potential fluorescence; series mostly up to 22.9 µM
Procedure, shortened: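 The readout is membrane depolarisation from a cAMP-sensing CNG channel, detected with a potential dye at ex 535/em 590. Cells were HEK293-derived (endogenous PDE-IV) at 1000 cells/well, titrated up to 22.9 uM final.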

[9] = target: ATP-dependent 6-phosphofructokinase (Trypanosoma brucei brucei) (UniProt O15648); test: qHTS Assay to Find Inhibitors of T. brucei phosphofructokinase: hit validation (AID 492961); also: % is scaled to controls: 0 for no effect and ±100 for the full control effect; conditions: T. brucei PFK, ADP-Glo luminescence; series mostly up to 51.4 µM
Procedure, shortened: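 Luminescence from ADP-Glo reports ADP generated as T. brucei PFK (1.25 nM) phosphorylates 0.5 mM fructose-6-phosphate using 0.1 mM ATP. Reactions ran 45 min at room temperature, pH 8.0.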

[10] = target: Ubiquitin carboxyl-terminal hydrolase 1 (Homo sapiens) (UniProt O94782); test: Inhibitors of USP1/UAF1: Pilot qHTS (AID 504865); conditions: purified USP1/UAF1, Ub-rhodamine cleavage fluorescence; series mostly up to 114 µM;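 also: rhodamine fluorescence freed from ubiquitin-rhodamine substrate followed over time; top concentration of the series differs between compounds; % is scaled to controls: 0 for no effect and ±100 for the full control effect; nearly all actives have a fitted effect of over 35% in size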
Procedure, shortened: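 USP1/UAF1 complex at 1 nM preincubated 15 min at room temperature with compound, then Ub-Rho substrate added at 150 nM final. Fluorescence (480/540 nm) read kinetically in 50 mM HEPES pH 7.8, 0.5 mM EDTA, 1 mM TCEP, 0.1 mg/ml BSA, 0.01% Tween-20.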

[11] = target: Luciferin 4-monooxygenase (Photinus pyralis) (UniProt P08659); test: Biochemical firefly luciferase enzyme assay for NPC (AID 624030);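 also: purified P. pyralis luciferase at 10 nM with luciferin and ATP substrate; 0% = DMSO and -100% = full luciferase inhibition by PTC124 control; nearly all actives have a fitted effect of over 70% in size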; conditions: purified P. pyralis luciferase, luminescence, 5 min; series mostly up to 58.6 µM
Procedure, shortened: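 Purified P. pyralis luciferase at 10 nM in 50 mM Tris Acetate (final), luminescence read within 5 minutes of enzyme addition to compounds. Activity normalised to PTC124 versus DMSO; concentration-response curves classed by r2, magnitude and activity.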

[12] = S16 Schwann cell viability assay (CellTiter-Glo assay) (AID 624031); conditions: S16 rat Schwann cells viability, 24 h; series mostly up to 57.5 µM;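 also: cellular ATP luminescence as a viability measure; plate controls were DMSO-treated cells for no effect and cell-free wells for full effect; nearly all actives have a fitted effect of over 70% in size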
Procedure, shortened: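 Untransfected S16 rat Schwann cells; compound 24 h, 37 °C/5% CO2; CellTiter-Glo ATP luminescence. % activity vs no-cell wells and DMSO controls (0%); concentration-effect curves classed by r2, response magnitude, activity.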

[13] = S16 Schwann cell PMP22 intronic element firefly luciferase assay (AID 624032); conditions: S16 rat Schwann cells, PMP22 element FLuc, 24 h; series mostly up to 57.5 µM;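 also: plate controls were DMSO for no effect and PTC124 positive control mean for full effect; nearly all actives have a fitted effect of over 30% in size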
Procedure, shortened: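 Rat S16 Schwann cells stably carrying firefly luciferase driven by a PMP22 intronic element, in 10% FBS, treated 24 h at 37 C. ONE-Glo luminescence normalized to PTC124 control and DMSO (0%); curves classed by r2, magnitude and activity.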

[14] = S16 Schwann cell PMP22 intronic element beta-lactamase assay (AID 624044; calls by dose curve;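 also: 0% = DMSO and -100% = potassium clavulanate positive control; nearly all actives have a fitted effect of over 15% in size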); conditions: S16 rat Schwann cells, PMP22 element beta-lactamase FRET, 24 h; series mostly up to 38.3 µM
Procedure, shortened: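 Rat S16 Schwann cells with beta-Lac driven by a PMP22 intronic element, compound-treated 24 h at 37 °C. LiveBLAzer FRET B/G read: 460 nm normalized to potassium clavulanate vs DMSO; 535 nm FRET as viability; concentration-effect curves classified.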

[15] = qHTS profiling for inhibitors of Plasmodium falciparum proliferation (AID 504749);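 also: 0% = DMSO vehicle and full inhibition = artemisinin control; nearly all actives have a fitted effect of over 60% in size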; conditions: P. falciparum in erythrocytes, SYBR Green DNA, 72 h, at 28.7 µM (top of the series)
Procedure, shortened: (§1)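 Readout was DNA-dye fluorescence from lysed cultures, ex 485/em 535 nm. Parasitized red cells had grown 72 h with compound; data scaled between 0.29 uM artemisinin and DMSO wells and corrected using vehicle-only plates.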

[16] = tested on: 7G8; test: as above; conditions: P. falciparum in erythrocytes, SYBR Green DNA, 72 h; series mostly up to 28.7 µM
Procedure, shortened: as §1

[17] = tested on: AA1029; test: as above; conditions: P. falciparum in erythrocytes, SYBR Green DNA, 72 h; series mostly up to 28.7 µM
Procedure, shortened: as §1

[18] = tested on: AS120; test: as above; conditions: P. falciparum in erythrocytes, SYBR Green DNA, 72 h; series mostly up to 28.7 µM
Procedure, shortened: as §1

[19] = tested on: ATS189; test: as above; conditions: P. falciparum in erythrocytes, SYBR Green DNA, 72 h; series mostly up to 28.7 µM
Procedure, shortened: as §1

[20] = tested on: C2A; test: as above; conditions: P. falciparum in erythrocytes, SYBR Green DNA, 72 h; series mostly up to 28.7 µM
Procedure, shortened: as §1

[21] = tested on: CP185; test: as above; conditions: P. falciparum in erythrocytes, SYBR Green DNA, 72 h; series mostly up to 28.7 µM
Procedure, shortened: as §1

[22] = tested on: CP191; test: as above; conditions: P. falciparum in erythrocytes, SYBR Green DNA, 72 h; series mostly up to 28.7 µM
Procedure, shortened: as §1

[23] = tested on: CP192; test: as above; conditions: P. falciparum in erythrocytes, SYBR Green DNA, 72 h; series mostly up to 28.7 µM
Procedure, shortened: as §1

[24] = tested on: CP194; test: as above; conditions: P. falciparum in erythrocytes, SYBR Green DNA, 72 h; series mostly up to 28.7 µM
Procedure, shortened: as §1

[25] = tested on: CP201; test: as above; conditions: P. falciparum in erythrocytes, SYBR Green DNA, 72 h; series mostly up to 28.7 µM
Procedure, shortened: as §1

[26] = tested on: CP203; test: as above; conditions: P. falciparum in erythrocytes, SYBR Green DNA, 72 h; series mostly up to 28.7 µM
Procedure, shortened: as §1

[27] = tested on: CP211; test: as above; conditions: P. falciparum in erythrocytes, SYBR Green DNA, 72 h; series mostly up to 28.7 µM
Procedure, shortened: as §1

[28] = tested on: CP217; test: as above; conditions: P. falciparum in erythrocytes, SYBR Green DNA, 72 h; series mostly up to 28.7 µM
Procedure, shortened: as §1

[29] = tested on: CP237; test: as above; conditions: P. falciparum in erythrocytes, SYBR Green DNA, 72 h; series mostly up to 28.7 µM
Procedure, shortened: as §1

[30] = tested on: CP238; test: as above; conditions: P. falciparum in erythrocytes, SYBR Green DNA, 72 h; series mostly up to 28.7 µM
Procedure, shortened: as §1

[31] = tested on: CP247; test: as above; conditions: P. falciparum in erythrocytes, SYBR Green DNA, 72 h; series mostly up to 28.7 µM
Procedure, shortened: as §1

[32] = tested on: CP250; test: as above; conditions: P. falciparum in erythrocytes, SYBR Green DNA, 72 h; series mostly up to 28.7 µM
Procedure, shortened: as §1

[33] = tested on: CP252; test: as above; conditions: P. falciparum in erythrocytes, SYBR Green DNA, 72 h; series mostly up to 28.7 µM
Procedure, shortened: as §1

Sequence of Glucocorticoid receptor (Homo sapiens) (P04150 whole entry, looked up, the tested form may be a part): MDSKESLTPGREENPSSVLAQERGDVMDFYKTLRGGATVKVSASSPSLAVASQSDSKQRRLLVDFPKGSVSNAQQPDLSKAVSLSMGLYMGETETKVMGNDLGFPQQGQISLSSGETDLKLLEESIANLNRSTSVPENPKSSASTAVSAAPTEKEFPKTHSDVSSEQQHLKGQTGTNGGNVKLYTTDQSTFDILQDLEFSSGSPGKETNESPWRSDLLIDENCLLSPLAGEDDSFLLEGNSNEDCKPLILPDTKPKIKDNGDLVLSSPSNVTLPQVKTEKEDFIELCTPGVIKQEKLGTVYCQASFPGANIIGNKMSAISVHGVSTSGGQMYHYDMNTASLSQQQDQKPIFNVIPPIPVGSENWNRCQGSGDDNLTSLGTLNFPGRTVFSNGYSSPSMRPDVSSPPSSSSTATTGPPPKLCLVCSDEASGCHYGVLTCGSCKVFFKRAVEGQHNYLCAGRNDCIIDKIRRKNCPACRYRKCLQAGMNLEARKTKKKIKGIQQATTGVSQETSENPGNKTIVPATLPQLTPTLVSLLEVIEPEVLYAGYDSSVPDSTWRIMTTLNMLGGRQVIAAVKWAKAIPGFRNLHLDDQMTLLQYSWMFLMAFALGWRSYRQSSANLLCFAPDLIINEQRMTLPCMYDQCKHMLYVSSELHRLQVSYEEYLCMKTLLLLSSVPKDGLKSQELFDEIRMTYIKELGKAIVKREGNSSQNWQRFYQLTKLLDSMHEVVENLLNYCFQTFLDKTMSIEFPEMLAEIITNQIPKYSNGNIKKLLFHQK
Sequence of Cytochrome P450 1A2 (Homo sapiens) (P05177 whole entry, looked up): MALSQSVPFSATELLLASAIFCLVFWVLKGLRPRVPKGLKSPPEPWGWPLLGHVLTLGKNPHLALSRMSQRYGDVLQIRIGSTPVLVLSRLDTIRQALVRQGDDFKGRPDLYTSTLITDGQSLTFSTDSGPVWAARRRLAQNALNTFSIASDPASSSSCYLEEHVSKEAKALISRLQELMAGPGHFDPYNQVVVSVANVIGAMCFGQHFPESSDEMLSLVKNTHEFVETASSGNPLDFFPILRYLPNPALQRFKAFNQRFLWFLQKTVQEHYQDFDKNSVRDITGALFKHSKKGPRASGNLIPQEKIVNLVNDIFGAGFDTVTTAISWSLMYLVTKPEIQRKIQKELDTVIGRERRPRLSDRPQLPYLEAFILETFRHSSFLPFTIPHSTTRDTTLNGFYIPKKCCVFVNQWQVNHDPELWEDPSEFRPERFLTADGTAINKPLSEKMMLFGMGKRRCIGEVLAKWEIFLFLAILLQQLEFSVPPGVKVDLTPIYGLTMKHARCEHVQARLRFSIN
Sequence of ATP-dependent 6-phosphofructokinase (Trypanosoma brucei brucei) (O15648 whole entry, looked up): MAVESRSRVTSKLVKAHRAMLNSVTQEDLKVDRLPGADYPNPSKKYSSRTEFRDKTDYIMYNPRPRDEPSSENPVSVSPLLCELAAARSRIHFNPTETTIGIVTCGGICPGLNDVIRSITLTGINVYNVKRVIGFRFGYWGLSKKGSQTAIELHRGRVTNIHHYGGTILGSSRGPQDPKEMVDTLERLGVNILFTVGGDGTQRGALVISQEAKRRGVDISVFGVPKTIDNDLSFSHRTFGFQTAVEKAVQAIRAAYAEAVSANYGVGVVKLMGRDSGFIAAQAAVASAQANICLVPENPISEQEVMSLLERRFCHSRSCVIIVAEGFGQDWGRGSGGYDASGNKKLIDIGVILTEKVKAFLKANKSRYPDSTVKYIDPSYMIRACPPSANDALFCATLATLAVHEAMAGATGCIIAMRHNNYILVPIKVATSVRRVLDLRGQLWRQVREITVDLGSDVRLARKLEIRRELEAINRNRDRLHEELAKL
Sequence of 3',5'-cyclic-AMP phosphodiesterase 4B (Homo sapiens) (Q07343 whole entry, looked up): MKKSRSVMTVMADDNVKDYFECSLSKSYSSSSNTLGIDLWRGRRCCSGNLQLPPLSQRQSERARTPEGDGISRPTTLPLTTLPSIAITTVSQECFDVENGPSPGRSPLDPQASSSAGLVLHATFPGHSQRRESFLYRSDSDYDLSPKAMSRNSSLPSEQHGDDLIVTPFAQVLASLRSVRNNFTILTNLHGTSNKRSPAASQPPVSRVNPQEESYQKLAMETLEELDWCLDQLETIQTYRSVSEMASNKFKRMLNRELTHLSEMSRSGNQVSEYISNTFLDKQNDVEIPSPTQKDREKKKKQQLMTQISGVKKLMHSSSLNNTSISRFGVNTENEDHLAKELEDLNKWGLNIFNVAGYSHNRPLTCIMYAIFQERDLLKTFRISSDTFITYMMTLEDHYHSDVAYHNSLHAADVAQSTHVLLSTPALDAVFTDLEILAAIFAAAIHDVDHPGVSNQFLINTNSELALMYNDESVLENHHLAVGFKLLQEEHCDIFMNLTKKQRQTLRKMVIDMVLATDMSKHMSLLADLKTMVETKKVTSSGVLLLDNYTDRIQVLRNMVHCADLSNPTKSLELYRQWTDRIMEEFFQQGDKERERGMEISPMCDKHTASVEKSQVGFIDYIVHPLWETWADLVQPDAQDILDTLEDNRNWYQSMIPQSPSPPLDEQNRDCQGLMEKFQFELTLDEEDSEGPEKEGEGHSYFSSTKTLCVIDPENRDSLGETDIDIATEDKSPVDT
Sequence of Luciferin 4-monooxygenase (Photinus pyralis) (P08659 whole entry, looked up): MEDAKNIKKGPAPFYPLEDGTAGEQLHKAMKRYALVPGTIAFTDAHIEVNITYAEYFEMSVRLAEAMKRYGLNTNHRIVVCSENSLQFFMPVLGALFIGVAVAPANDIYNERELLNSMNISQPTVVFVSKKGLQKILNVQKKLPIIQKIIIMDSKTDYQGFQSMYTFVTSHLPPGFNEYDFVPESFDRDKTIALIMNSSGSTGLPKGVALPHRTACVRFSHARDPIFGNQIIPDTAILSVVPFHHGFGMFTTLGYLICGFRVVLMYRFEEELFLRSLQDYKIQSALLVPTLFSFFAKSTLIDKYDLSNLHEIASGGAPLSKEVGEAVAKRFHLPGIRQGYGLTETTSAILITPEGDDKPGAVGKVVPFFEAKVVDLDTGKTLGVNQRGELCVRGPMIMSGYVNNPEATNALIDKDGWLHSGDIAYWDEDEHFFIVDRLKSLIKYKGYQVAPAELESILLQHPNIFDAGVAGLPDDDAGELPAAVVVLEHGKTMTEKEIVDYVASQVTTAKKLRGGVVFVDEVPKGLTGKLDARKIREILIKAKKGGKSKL
Sequence of Ubiquitin carboxyl-terminal hydrolase 1 (Homo sapiens) (O94782 whole entry, looked up): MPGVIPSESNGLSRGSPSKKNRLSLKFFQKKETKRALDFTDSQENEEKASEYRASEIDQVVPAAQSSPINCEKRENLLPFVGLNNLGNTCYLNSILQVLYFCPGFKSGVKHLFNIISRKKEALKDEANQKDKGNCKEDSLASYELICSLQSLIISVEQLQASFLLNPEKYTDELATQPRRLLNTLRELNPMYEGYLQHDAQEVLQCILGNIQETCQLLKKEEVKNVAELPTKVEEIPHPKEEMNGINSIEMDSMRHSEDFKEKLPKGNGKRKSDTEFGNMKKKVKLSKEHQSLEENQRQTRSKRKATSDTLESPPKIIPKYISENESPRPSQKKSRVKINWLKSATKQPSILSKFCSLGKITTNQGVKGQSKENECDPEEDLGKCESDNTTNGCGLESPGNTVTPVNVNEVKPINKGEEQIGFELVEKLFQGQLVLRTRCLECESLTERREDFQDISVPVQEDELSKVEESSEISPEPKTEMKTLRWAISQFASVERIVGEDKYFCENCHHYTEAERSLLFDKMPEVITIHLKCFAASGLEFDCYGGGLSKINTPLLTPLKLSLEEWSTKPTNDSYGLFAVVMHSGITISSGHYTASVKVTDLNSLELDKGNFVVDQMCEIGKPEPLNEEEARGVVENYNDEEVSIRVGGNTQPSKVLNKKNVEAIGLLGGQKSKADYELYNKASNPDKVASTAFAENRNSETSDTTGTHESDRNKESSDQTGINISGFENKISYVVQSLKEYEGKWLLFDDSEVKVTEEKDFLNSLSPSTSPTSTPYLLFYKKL
Sequence of Lysosomal acid glucosylceramidase (Homo sapiens) (P04062 whole entry, looked up): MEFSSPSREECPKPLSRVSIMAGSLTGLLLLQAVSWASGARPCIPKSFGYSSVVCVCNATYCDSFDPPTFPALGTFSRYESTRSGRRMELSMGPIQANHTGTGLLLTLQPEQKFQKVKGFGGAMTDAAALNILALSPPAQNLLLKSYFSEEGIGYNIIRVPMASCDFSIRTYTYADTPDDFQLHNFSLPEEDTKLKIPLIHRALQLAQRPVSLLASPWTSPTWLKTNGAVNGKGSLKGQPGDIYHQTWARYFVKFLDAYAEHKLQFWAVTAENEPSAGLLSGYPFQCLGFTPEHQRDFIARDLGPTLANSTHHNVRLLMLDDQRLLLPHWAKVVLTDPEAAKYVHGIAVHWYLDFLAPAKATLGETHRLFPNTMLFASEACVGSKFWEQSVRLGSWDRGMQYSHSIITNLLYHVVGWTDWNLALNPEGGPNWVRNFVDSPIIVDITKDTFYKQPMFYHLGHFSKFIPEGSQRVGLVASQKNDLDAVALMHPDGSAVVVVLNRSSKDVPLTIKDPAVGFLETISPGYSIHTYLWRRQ

C[N+]1(C)C2CC[C@H]1CC(OC(=O)[C@@H](CO)c1ccccc1)C2 (some centres undefined)
inactive: Potency [1] > 11.4 µM | activity change, negative = inhibition [2] 4% | Potency [3] | activity, negative = inhibition [4] 7.35% | Potency [5] > 46 µM | Potency [6] > 9.22 µM | activity change, negative = inhibition [7] 2.63% [at 11.4 µM] | outcome [8] | outcome [9] | Potency [10] | outcome [11] | outcome [12] | outcome [13] | outcome [14] | activity, negative = inhibition ([15]; parasite line A) 0.517% | activity, negative = inhibition ([15]; parasite line B) -9.85% | Potency [16] | Potency [17] | Potency [18] | Potency [19] | Potency [20] | Potency [21] | Potency [22] | Potency [23] | Potency [24] | Potency [25] | Potency [26] | Potency [27] | Potency [28] | Potency [29] | Potency [30] | Potency [31] | Potency [32] | Potency [33]

Reference: PubChem BioAssay (NCATS)
